# Data as given in the supplement of paper PMC8728848.
# Many of the other results were omitted from the sample, so the strongest signals are more common in it than they were.
# B1: PitA (Streptococcus oralis), G3F8D8 (protein)
# chain: MNIRFDFKKVQIIARRLVTLLAILFLCAPISLLNADSTTEPQTTLHKTITPISGQDDKYELSLDITSKLGTETQTDPLDVVLVADLSGSMQNQDVQSFDGRTISRIDALKNTLRGTNGRKGLIDTILSNSNNRLSMVGFGGKIDNKKVDQYWDGNKWRLFRPYWPYERMTKYYDGVSPWDDANTILGWSNNARAAKTAVYNMSIAGGNSIGTESGIGTGTNIGAGLTLANQLMGSARSNAKKVVILLSDGFANMVYDANGYTIYNYNNEDPNIETAPQWFWDRLNNNLNSLSYSLAPTLDGFYSIKFRYSNNVDSITSLQYYMRQHNASIPNEIFSANDEDQLRDSFKDITDKILPLGIHHVSIKDVLSKYVQLLPNGSSEFRVVKEKDGSSEILIENQVTFDTKTTSEGLVEVTAKFSPNYSLEDGARYVLKFTVTSSQEALDAIAGDKKLEAGDAEGSDVNKLYSNKGASVTYSYGIGNSQTKTKEYSDNPTFKPSDPLTVPVEVEWQGVTGARTVITADQPSNVELKLVQKNKNGGSDNQDYRKTNVNVSKNVSNETRNFEKVAKGYQYDLIAPDVPAFTKEIKNVGTESKPSFKVIYKQLPSLTIKKVLEAENNLNKEFRIKVKLTSPDSKPLNGTFGEITVVNGEAEIRVEKRKRWEGILSYLPRGTHYKVEEEAASTNGYHVTYENQEGDLNKDETSIVTNHKLPSLSVTKKVTGVFANLLKSFKITINIRDAQNSPLNGTYTATVNNKRTPLQFTNGRASIDLNKDQTIKIYGLPLDSHYTVEEESNSSRGYQVSYENQEGKLDGDKSATVTNNKNSVPETGVDFLSSTLMLGIILPLGGIFFTILLGYLVVHRRK
# Columns and labels:
# Experiment in all cases: glycan array binding signal (z-score within array); higher = stronger binding
# Settings in all cases: glycan notation: IUPAC condensed, linker removed
# [1] = target: Fuc(a1-2)Gal(b1-3)GalNAc(b1-3)Gal
# Method in brief: (§1)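 Glycan array data were curated from 3228 arrays in the Consortium for Functional Glycomics database and kept only where the protein sequence was available. Glycan names were converted to IUPAC-condensed notation, and columns mapping to the same glycan were averaged. The binding signal is a within-array Z-score, averaged across arrays of the same protein sequence at different concentrations or buffers and across linkers. Negative Z-scores can be read as non-binding.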
# [2] = target: Fuc(a1-2)Gal(b1-3)GlcNAc(b1-2)Man(a1-3)[Fuc(a1-2)Gal(b1-3)GlcNAc(b1-2)Man(a1-6)]Man(b1-4)GlcNAc(b1-4)GlcNAc
# Method in brief: as §1
# [3] = target: Fuc(a1-2)Gal(b1-4)[Fuc(a1-3)]GlcNAc(b1-3)GalNAc
# Method in brief: as §1
# [4] = target: Fuc(a1-2)Gal6S(b1-3)GlcNAc
# Method in brief: as §1
# [5] = target: Fuc(a1-2)[Gal(a1-3)]Gal(b1-4)GlcNAc(b1-6)GalNAc
# Method in brief: as §1
# [6] = target: Fuc(a1-2)[GalNAc(a1-3)]Gal(b1-3)GlcNAc(b1-2)Man(a1-3)[Fuc(a1-2)[GalNAc(a1-3)]Gal(b1-3)GlcNAc(b1-2)Man(a1-6)]Man(b1-4)GlcNAc(b1-4)GlcNAc
# Method in brief: as §1
# [7] = target: Fuc(a1-2)[GalNAc(a1-3)]Gal(b1-3)GlcNAc(b1-3)GalNAc
# Method in brief: as §1
# [8] = target: Fuc(a1-2)[GalNAc(a1-3)]Gal(b1-4)Glc
# Method in brief: as §1
# [9] = target: Fuc(a1-2)[GalNAc(a1-3)]Gal(b1-4)GlcNAc(b1-3)Gal(b1-4)GlcNAc
# Method in brief: as §1
# [10] = target: Fuc(a1-2)[GalNAc(a1-3)]Gal(b1-4)[Fuc(a1-3)]GlcNAc(b1-3)GalNAc
# Method in brief: as §1
# [11] = target: Fuc(a1-3)[Gal(b1-4)]GlcNAc(b1-4)Gal(b1-4)[Fuc(a1-3)]GlcNAc
# Method in brief: as §1
# [12] = target: Fuc(a1-3)[Gal(b1-4)]GlcNAc(b1-6)GalNAc
# Method in brief: as §1
# [13] = target: Fuc(a1-3)[Gal(b1-4)]GlcNAc6S
# Method in brief: as §1
# Gal(a1-2)Gal = target: Gal(a1-2)Gal
# Method in brief: as §1
# [14] = target: Gal(a1-3)Gal(b1-3)GlcNAc(b1-2)Man(a1-3)[Gal(a1-3)Gal(b1-3)GlcNAc(b1-2)Man(a1-6)]Man(b1-4)GlcNAc(b1-4)GlcNAc
# Method in brief: as §1
# Gal(a1-3)Gal(b1-4)GlcNAc = target: Gal(a1-3)Gal(b1-4)GlcNAc
# Method in brief: as §1
# Gal(b1-3)Gal = target: Gal(b1-3)Gal
# Method in brief: as §1
# [15] = target: Gal(b1-3)GlcNAc(b1-2)Man(a1-3)[GlcNAc(b1-4)][Gal(b1-3)GlcNAc(b1-2)Man(a1-6)]Man(b1-4)GlcNAc(b1-4)GlcNAc
# Method in brief: as §1
# [16] = target: Gal(b1-3)[GlcNAc(b1-6)]GalNAc
# Method in brief: as §1
# [17] = target: Gal(b1-4)GlcNAc(b1-3)Gal(b1-4)GlcNAc
# Method in brief: as §1
# [18] = target: Gal(b1-4)GlcNAc(b1-3)GalNAc
# Method in brief: as §1
# Gal6S(b1-4)Glc = target: Gal6S(b1-4)Glc
# Method in brief: as §1
# [19] = target: GalNAc(a1-3)GalNAc(b1-3)Gal(a1-4)Gal(b1-4)Glc
# Method in brief: as §1
# [20] = target: GalNAc(b1-3)Gal(a1-4)Gal(b1-4)GlcNAc(b1-3)Gal(b1-4)Glc
# Method in brief: as §1
# GalNAc6S(b1-4)GlcNAc = target: GalNAc6S(b1-4)GlcNAc
# Method in brief: as §1
# [21] = target: GlcNAc(a1-4)Gal(b1-4)GalNAc
# Method in brief: as §1
# [22] = target: GlcNAc(a1-4)Gal(b1-4)GlcNAc(b1-3)Gal(b1-4)[Fuc(a1-3)]GlcNAc(b1-3)Gal(b1-4)[Fuc(a1-3)]GlcNAc
# Method in brief: as §1
# [23] = target: GlcNAc(b1-3)Gal(b1-4)GlcNAc
# Method in brief: as §1
# [24] = target: GlcNAc(b1-3)Gal(b1-4)GlcNAc(b1-3)Gal(b1-4)GlcNAc
# Method in brief: as §1
# GlcNAc(b1-6)GalNAc = target: GlcNAc(b1-6)GalNAc
# Method in brief: as §1
# Kdn(a2-3)Gal(b1-4)Glc = target: Kdn(a2-3)Gal(b1-4)Glc
# Method in brief: as §1
# [25] = target: Kdn(a2-3)Gal(b1-4)[Fuc(a1-3)]GlcNAc
# Method in brief: as §1
# Man(a1-3)[Man(a1-6)]Man = target: Man(a1-3)[Man(a1-6)]Man
# Method in brief: as §1
# [26] = target: Neu5Ac(a2-3)Gal(b1-3)GlcNAc(b1-3)GalNAc
# Method in brief: as §1
# [27] = target: Neu5Ac(a2-3)Gal(b1-4)[Fuc(a1-3)]GlcNAc(b1-3)Gal(b1-4)[Fuc(a1-3)]GlcNAc(b1-3)Gal(b1-4)[Fuc(a1-3)]GlcNAc
# Method in brief: as §1
# [28] = target: Neu5Ac(a2-3)Gal(b1-4)[Fuc(a1-3)]GlcNAc(b1-3)GalNAc
# Method in brief: as §1
# [29] = target: Neu5Ac(a2-3)Gal6S(b1-4)[Fuc(a1-3)]GlcNAc
# Method in brief: as §1
# Neu5Ac(a2-6)Gal(b1-4)Glc = target: Neu5Ac(a2-6)Gal(b1-4)Glc
# Method in brief: as §1
# [30] = target: Neu5Ac(a2-6)Gal(b1-4)GlcNAc(b1-2)Man(a1-6)[Gal(b1-4)GlcNAc(b1-2)Man(a1-3)]Man(b1-4)GlcNAc(b1-4)GlcNAc
# Method in brief: as §1
# [31] = target: Neu5Ac(a2-6)Gal(b1-4)GlcNAc(b1-2)Man(a1-6)[Man(a1-3)]Man(b1-4)GlcNAc(b1-4)GlcNAc
# Method in brief: as §1
# [32] = target: Neu5Ac(a2-8)Neu5Ac(a2-3)[Gal(b1-3)GalNAc(b1-4)]Gal(b1-4)Glc
# Method in brief: as §1
# [33] = target: Neu5Ac(a2-8)Neu5Ac(a2-8)Neu5Ac(a2-8)Neu5Ac(a2-3)[GalNAc(b1-4)]Gal(b1-4)Glc
# Method in brief: as §1
# [34] = target: Neu5Ac9Ac(a2-3)Gal(b1-3)GlcNAc
# Method in brief: as §1
binder,measurement,setting,value
B1,glycan array binding signal (z-score),[1],10.3
same,glycan array binding signal (z-score),[2],0.06
same,glycan array binding signal (z-score),[3],7.27
same,glycan array binding signal (z-score),[4],-0.656
same,glycan array binding signal (z-score),[5],0.131
same,glycan array binding signal (z-score),[6],-0.473
same,glycan array binding signal (z-score),[7],4.75
same,glycan array binding signal (z-score),[8],-0.125
same,glycan array binding signal (z-score),[9],-0.715
same,glycan array binding signal (z-score),[10],5.3
same,glycan array binding signal (z-score),[11],0.05
same,glycan array binding signal (z-score),[12],4.67
same,glycan array binding signal (z-score),[13],0.782
same,glycan array binding signal (z-score),Gal(a1-2)Gal,-0.212
same,glycan array binding signal (z-score),[14],3.83
same,glycan array binding signal (z-score),Gal(a1-3)Gal(b1-4)GlcNAc,-0.128
same,glycan array binding signal (z-score),Gal(b1-3)Gal,-0.7
same,glycan array binding signal (z-score),[15],1.74
same,glycan array binding signal (z-score),[16],-0.437
same,glycan array binding signal (z-score),[17],-0.586
same,glycan array binding signal (z-score),[18],-0.575
same,glycan array binding signal (z-score),Gal6S(b1-4)Glc,-0.151
same,glycan array binding signal (z-score),[19],-0.395
same,glycan array binding signal (z-score),[20],0.654
same,glycan array binding signal (z-score),GalNAc6S(b1-4)GlcNAc,0.019
same,glycan array binding signal (z-score),[21],5.14
same,glycan array binding signal (z-score),[22],3.75
same,glycan array binding signal (z-score),[23],-0.199
same,glycan array binding signal (z-score),[24],-0.259
same,glycan array binding signal (z-score),GlcNAc(b1-6)GalNAc,0.138
same,glycan array binding signal (z-score),Kdn(a2-3)Gal(b1-4)Glc,-0.512
same,glycan array binding signal (z-score),[25],1.05
same,glycan array binding signal (z-score),Man(a1-3)[Man(a1-6)]Man,-0.627
same,glycan array binding signal (z-score),[26],-0.148
same,glycan array binding signal (z-score),[27],0.263
same,glycan array binding signal (z-score),[28],3.68
same,glycan array binding signal (z-score),[29],-0.322
same,glycan array binding signal (z-score),Neu5Ac(a2-6)Gal(b1-4)Glc,-0.522
same,glycan array binding signal (z-score),[30],-0.302
same,glycan array binding signal (z-score),[31],0.537
same,glycan array binding signal (z-score),[32],-0.463
same,glycan array binding signal (z-score),[33],0.179
same,glycan array binding signal (z-score),[34],-0.641
